Data as given in PubChem BioAssay (NCATS).
Records with an inconclusive call do not appear. Active and inactive are the calls of the source. Unless noted, calls follow the shape of the dose curve; as a rule, active = well fitted curve in the direction sought with a large enough effect; inconclusive = small, poorly fitted or top-dose-only effect, or another doubt; inactive = no such curve, though single readings can be large; an effect the other way counts as inactive or inconclusive.

Legend:
[1] = target: Luciferin 4-monooxygenase (Photinus pyralis) (UniProt P08659); assay: Biochemical firefly luciferase enzyme assay for NPC (AID 624030);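 also: purified P. pyralis luciferase at 10 nM with luciferin and ATP substrate; 0% = DMSO and -100% = full luciferase inhibition by PTC124 control; nearly all actives have a fitted effect of over 70% in size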
Summary of the method: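 Direct inhibition of firefly luciferase enzyme (10 nM final, 50 mM Tris Acetate) assessed by luminescence within 5 minutes. Percent activity scaled between DMSO and PTC124 positive control, with concentration-effect curves classified by fit quality and response.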

[2] = qHTS Assay for Identifying Gametocytocidal Compounds (AID 743244); also: potency is read from the fitted curve at half-maximal effect;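 as to max response: % is scaled to controls: 0 for no effect and ±100 for the full control effect; actives lower the fluorescent signal which means gametocytes are killed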; conditions: P. falciparum 3D7 stage III-V gametocytes, alamarBlue, 72 h; max response: stronger effect = lower value
Summary of the method: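 Compounds are pinned into medium, gametocytes (stage III–V, 3D7, 20,000 cells/well) added, and plates held 72 h at 37 °C in 5% CO2. AlamarBlue follows for 24 h before fluorescence reading.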

[3] = P-glycoprotein substrates identified in KB-8-5-11 adenocarcinoma cell line, qHTS therapeutic library screen (AID 1346987); also: nearly all actives have a fitted effect of over 65% in size; also: potency is read from the fitted curve at half-maximal effect
Summary of the method: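 Human cervical adenocarcinoma KB-8-5-11 cells, selected in colchicine to over-express P-gp and assayed without it, were exposed for 72 h to titrated compounds. An ATP-based luminescent viability signal gave AC50.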

[4] = tested on: KB-3-1; assay: Cytotoxic Profiling of Annotated Libraries Using Quantitative High-Throughput Screening (AID 1296008); conditions: Five cell lines viability, CellTiter-Glo ATP luminescence, 48-72 h; max response: stronger effect = lower value; also: % is scaled to controls: 0 for no effect and ±100 for the full control effect; nearly all actives have a fitted effect of over 60% in size
Summary of the method: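 Cytotoxicity was measured as CellTiter-Glo ATP luminescence, read after 10 min at room temperature. Compound treatment of the cells lasted 48 or 72 hr at 37 degrees Celsius in a qHTS format.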

[5] = tested on: astro; assay: Drug repurposing screens with cells derived from glioblastoma tumor samples (AID 1345199); conditions: viability, ATP luminescence, 48 h; series mostly up to 45.9 µM; also: % is scaled to controls: 0 for no effect and ±100 for the full control effect; nearly all actives have a fitted effect of over 40% in size
Summary of the method: (§1)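 Primary testing used CD133+ neurospheres from four GBM patients, seven concentrations, 48 h exposure and ATP-based viability; confirmation added three slower-growing patient lines.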

[6] = as above; conditions: GBM patient neurospheres viability, ATP luminescence, 48 h; Potency: tumour line A; series mostly up to 45.9 µM
Summary of the method: as §1

[7] = target: Furin (Homo sapiens) (UniProt P09958); assay: Furin counterscreen qHTS for Zika virus inhibitors (AID 1347149);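 also: purified recombinant full-length human furin enzyme at 5 nM; fluorescence gain from furin cutting a BOC-RVRR-AMC peptide substrate over 15 min; top concentration of the series differs between compounds; plate controls were no-inhibitor control for no effect and no-enzyme control for full effect; nearly all actives have a fitted effect of over 70% in size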
Summary of the method: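 Counterscreen measures cleavage of 2 microM BOC-RVRR-AMC, below its ~15 microM Km, by 5 nM full-length human furin at pH 7.0 after a 15-min compound preincubation. Inhibition derives from the 15-min fluorescence increase at 37C.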

[8] = tested on: Zika virus NS2B-NS3 protease (unlinked); assay: Optimization of GU AMC qHTS for Zika virus inhibitors: Unlinked NS2B-NS3 protease assay (AID 1347151);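 also: 0% = no-inhibitor control and -100% = no-enzyme control; nearly all actives have a fitted effect of over 80% in size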
Summary of the method: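 Fluorescence gain (340/450 nm) over 15 min at room temperature, ~20% conversion, gave percent inhibition fitted to a 4-parameter Hill equation; enzyme was unlinked NS2B-NS3 (25 nM final), pH 8.0 Tris buffer.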

[9] = tested on: Zika virus NS2B-NS3 protease (linked construct); assay: Confirmatory screen NINDS AMC qHTS for Zika virus inhibitors (AID 1347152);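 also: top concentration of the series differs between compounds; 0% = no-inhibitor control and -100% = no-enzyme control; nearly all actives have a fitted effect of over 70% in size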
Summary of the method: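 IC50s from 4-parameter Hill fits of percent inhibition, based on AMC fluorescence gain (340/450 nm) over 15 min with 10 microM Bz-Nle-KRR-AMC. Enzyme: 1 nM linked NS2B-NS3 in Tris-HCl pH 8.0; 15-min compound preincubation.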

[10] = tested on: Zika virus NS2B-NS3 protease (unlinked complex); assay: Confirmatory screen GU AMC qHTS for Zika virus inhibitors (AID 1347153);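 also: percent inhibition with 0% = no inhibitor control and 100% = no enzyme control; nearly all actives have a fitted effect of over 70% in size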
Summary of the method: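 Compounds were preincubated 15 min at room temperature with 25 nM noncovalent NS2B-NS3 protease at pH 8.0; AMC substrate added at 10 microM and 15-min fluorescence gain (340/450 nm) converted to percent inhibition, fitted 4-parameter.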

[11] = Confirmatory screen NINDS Rhodamine qHTS for Zika virus inhibitors (AID 1347161);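 also: purified Zika NS2B-NS3 protease with linked NS2B cofactor domain and Rhodamine110 peptide substrate; plate controls were no-inhibitor control for no effect and no-enzyme control for full effect; nearly all actives have a fitted effect of over 60% in size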
Summary of the method: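 qHTS dose-response: 25 nM linked protease, pH 8.0 Tris/Tween buffer, cpd titration, 15 min RT preinc, 1.5 microM Rhod110 peptide, 15 min reaction (~15% conversion), Ex480/Em540; 4-parameter Hill fit.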

[12] = Vero cells viability qHTS for Zika virus inhibitors (AID 1347167); also: % is scaled to controls: 0 for no effect and ±100 for the full control effect
Summary of the method: (§2)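 Luminescent ATP readout (CellTiter Glo) after 30 min at 37 degrees C gives viability; cells in DMEM + 4% FBS were treated 24 to 48 hours with compound, following overnight attachment.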

[13] = HepG2 cells viability qHTS for Zika virus inhibitors (AID 1347168); also: % is scaled to controls: 0 for no effect and ±100 for the full control effect
Summary of the method: as §2

[14] = Primary qHTS for Huh7 cytotoxicity: counterscreen for inhibitors of MERS-S pseudotyped particle cell entry (AID 1479147; calls by dose curve; also: % is scaled to controls: 0 for no effect and ±100 for the full control effect); conditions: outcome: dose series up to 57.1 µM unless noted
[15] = Primary qHTS for inhibitors of MERS-S pseudo-typed particle cell entry (AID 1479149; calls by dose curve; also: nearly all actives have a fitted effect of over 60% in size)
[16] = Primary qHTS for Vero E6 cytotoxicity: counterscreen for inhibitors of SARS-S pseudo-typed particle cell entry (AID 1479150; calls by dose curve; also: % is scaled to controls: 0 for no effect and ±100 for the full control effect); conditions: outcome: dose series up to 57.1 µM unless noted
[17] = Cytotoxicity counterscreen for inhibitors of SARS-CoV-2 cell entry (AID 1645845; calls by dose curve; also: nearly all actives have a fitted effect of over 50% in size)
Summary of the method: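 ATP-content luminescence (ATPLite 1step, 15 min RT) read after 48 h compound exposure of Expi293F cells stably expressing human ACE2; normalized to cells-only wells and media-only wells.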

[18] = Primary qHTS to identify inhibitors of SARS-CoV-2 cell entry (AID 1645846; calls by dose curve; also: nearly all actives have a fitted effect of over 45% in size); conditions: activity change, negative = inhibition: at 57.1 µM (top of the series) unless noted
Summary of the method: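 Entry measured by luciferase signal 48 h after adding SARS-CoV-2-S pseudotyped MLV particles to HEK293-ACE2 cells preincubated 1 h with compounds. Normalisation: bald particles and spike particles.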

[19] = target: Glutathione peroxidase 1 (Homo sapiens) (UniProt P07203); assay: Primary qHTS Assay for Inhibitors of Recombinant Selenoprotein Glutathione Peroxidase 1 (GPX1) (AID 1845191); also: % is scaled to controls: 0 for no effect and ±100 for the full control effect; nearly all actives have a fitted effect of over 65% in size
Summary of the method: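 NADPH consumption tracked by fluorescence at 340/450 nm between t=0 and t=15 min, room temperature. Final mix: 10 nM GPX1, 100 nM glutathione reductase, 1 mM GSH, 0.5 mM NADPH, 0.5 mM cumene hydroperoxide, 0.01% BSA; 30 min compound–enzyme preincubation.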

[20] = target: Phospholipid hydroperoxide glutathione peroxidase GPX4 (Homo sapiens) (UniProt P36969); assay: Primary qHTS Assay for Inhibitors of Recombinant Selenoprotein Glutathione Peroxidase 4 (GPX4) (AID 1845192); also: nearly all actives have a fitted effect of over 65% in size
Summary of the method: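 NADPH consumption followed by fluorescence at 340/450 nm, t=0 and after 15 min at room temperature. Reaction started with cumene hydroperoxide (0.5 mM final) after 30 min compound–GPX4 preincubation; final 200 nM GPX4, 100 nM GR, 1 mM GSH, 0.5 mM NADPH.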

Luciferin 4-monooxygenase (Photinus pyralis), sequence (P08659 whole entry, looked up): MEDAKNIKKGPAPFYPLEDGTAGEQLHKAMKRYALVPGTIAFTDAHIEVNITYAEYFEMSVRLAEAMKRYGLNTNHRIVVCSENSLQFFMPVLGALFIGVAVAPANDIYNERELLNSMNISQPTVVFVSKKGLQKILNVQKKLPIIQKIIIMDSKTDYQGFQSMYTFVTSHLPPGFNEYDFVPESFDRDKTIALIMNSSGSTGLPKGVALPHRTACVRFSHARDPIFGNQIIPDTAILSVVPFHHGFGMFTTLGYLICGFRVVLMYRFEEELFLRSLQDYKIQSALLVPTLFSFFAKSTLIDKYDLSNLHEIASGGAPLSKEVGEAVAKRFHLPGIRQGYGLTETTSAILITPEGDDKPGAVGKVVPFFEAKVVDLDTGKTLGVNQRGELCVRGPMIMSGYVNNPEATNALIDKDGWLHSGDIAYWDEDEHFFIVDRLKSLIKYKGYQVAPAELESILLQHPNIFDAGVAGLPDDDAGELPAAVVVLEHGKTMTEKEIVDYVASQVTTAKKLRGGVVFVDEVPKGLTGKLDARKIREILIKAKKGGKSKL
Phospholipid hydroperoxide glutathione peroxidase GPX4 (Homo sapiens), sequence (P36969 whole entry, looked up): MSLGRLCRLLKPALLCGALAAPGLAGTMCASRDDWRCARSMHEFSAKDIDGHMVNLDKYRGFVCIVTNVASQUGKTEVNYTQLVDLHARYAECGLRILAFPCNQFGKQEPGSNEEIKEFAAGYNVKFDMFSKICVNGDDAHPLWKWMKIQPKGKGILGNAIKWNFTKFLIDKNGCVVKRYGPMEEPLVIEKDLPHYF
Glutathione peroxidase 1 (Homo sapiens), sequence (P07203 whole entry, looked up): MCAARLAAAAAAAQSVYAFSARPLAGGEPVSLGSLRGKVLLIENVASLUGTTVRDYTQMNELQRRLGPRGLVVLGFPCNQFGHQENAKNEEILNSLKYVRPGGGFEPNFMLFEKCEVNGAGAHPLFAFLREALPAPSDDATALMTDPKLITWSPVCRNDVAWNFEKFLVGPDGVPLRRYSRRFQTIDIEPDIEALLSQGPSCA
Furin (Homo sapiens), sequence (P09958 whole entry, looked up): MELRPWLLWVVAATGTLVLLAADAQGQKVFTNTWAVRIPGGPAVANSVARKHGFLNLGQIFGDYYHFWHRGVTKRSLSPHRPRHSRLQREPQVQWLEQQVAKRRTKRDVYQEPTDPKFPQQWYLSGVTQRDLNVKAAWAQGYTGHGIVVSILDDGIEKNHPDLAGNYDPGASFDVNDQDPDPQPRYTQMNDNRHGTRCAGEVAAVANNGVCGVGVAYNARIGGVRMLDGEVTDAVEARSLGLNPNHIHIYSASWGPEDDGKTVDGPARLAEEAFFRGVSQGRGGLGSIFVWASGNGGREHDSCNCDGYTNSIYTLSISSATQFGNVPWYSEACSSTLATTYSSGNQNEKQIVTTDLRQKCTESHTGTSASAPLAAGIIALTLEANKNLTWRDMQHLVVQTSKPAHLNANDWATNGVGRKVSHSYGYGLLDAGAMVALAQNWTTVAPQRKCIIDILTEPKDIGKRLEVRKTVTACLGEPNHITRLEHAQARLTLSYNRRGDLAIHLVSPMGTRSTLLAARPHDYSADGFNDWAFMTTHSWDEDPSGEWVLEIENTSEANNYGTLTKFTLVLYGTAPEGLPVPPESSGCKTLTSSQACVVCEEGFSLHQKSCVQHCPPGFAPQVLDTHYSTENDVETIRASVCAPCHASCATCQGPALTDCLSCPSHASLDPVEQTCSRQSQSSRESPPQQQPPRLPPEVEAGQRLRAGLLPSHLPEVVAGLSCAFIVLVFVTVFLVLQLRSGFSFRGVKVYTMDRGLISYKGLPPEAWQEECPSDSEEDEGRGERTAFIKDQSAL

CN1CCN=C(c2ccccc2)c2cc(Cl)ccc21
inactive: Potency [1] | max response [2] 0.139% | Potency [3] | max response [4] 8.16% | Potency [5]

O=C1CN=C(c2ccccc2)c2cc(Cl)ccc2N1
inactive: Potency [1] | max response [2] 38.4% | Potency [3] | max response [4] -13.7% | Potency [6] | Potency [5]

CCc1cc(OC)c(C[C@@H](C)N)cc1OC
inactive: max response [2] 0.694% | Potency [3] | max response [4] -13.5% | Potency [5]

CCC(=O)O[C@H]1[C@@H](N2CCCCC2)C[C@H]2[C@@H]3CC[C@H]4C[C@H](OC(C)=O)[C@@H](N5CCCCC5)C[C@]4(C)[C@H]3CC[C@@]21C
inactive: Potency [3] | max response [4] -10.6% | Potency [5]

C[C@@H]1[C@@H]2Cc3ccc(O)cc3[C@@]1(C)CCN2CCc1ccccc1
inactive: Potency [7] | outcome [8] | Potency [9] | Potency [10] | Potency [11] | Potency [12] | Potency [13] | max response [4] -19% | Potency [5]
active: Potency [3] 12.6 µM

CC(C)=CCN1CC[C@]2(C)c3cc(O)ccc3C[C@H]1[C@H]2C
inactive: max response [2] 2.13% | outcome [14] | Potency [15] | outcome [16] | Potency [17] | Potency [19] | Potency [20] | max response [4] -17.1% | Potency [5]
-30.2% [at 114 µM]: activity change, negative = inhibition [18]

CCOC(=O)C1(c2ccccc2)CCCN(C)CC1 (stereo not drawn)
-23.2%: activity change, negative = inhibition [18]
inactive: Potency [1] | max response [2] 9.62% | Potency [3] | outcome [14] | Potency [15] | outcome [16] | Potency [17] | Potency [20] | max response [4] -5.26% | Potency [6] | Potency [5]

Oc1ccc2c3c1O[C@H]1[C@@H](O)C=C[C@H]4[C@H](C2)NCC[C@@]341
inactive: max response [2] 8.16% | Potency [3] | max response [4] -12.5% | Potency [6] | Potency [5]

O.O.O.O=C([O-])C(O)C(O)C(=O)[O-].O=C([O-])C(O)C(O)C(=O)[O-].[K+].[K+].[Sb].[Sb] (stereo not drawn)
active: Potency [2] 0.708 µM | Potency [3] 8.2 µM
inactive: max response [4] -33.9%

C1CN(P2(N3CC3)=NP(N3CC3)(N3CC3)=NP(N3CC3)(N3CC3)=N2)CCO1 (stereo not drawn)
inactive: Potency [1] | max response [2] -9.28% | Potency [3] | max response [4] 42.2% | Potency [6] | Potency [5]

CNC(C)Cc1ccccc1 (stereo not drawn)
inactive: Potency [1] | max response [2] 7.96% | max response [4] -8.49% | Potency [6] | Potency [5]

CCC(=O)O[C@](Cc1ccccc1)(c1ccccc1)[C@H](C)CN(C)C
active: Potency [3] 20 µM
inactive: max response [2] 0.382% | max response [4] 0.566% | Potency [5]
